Test results taken from PubChem BioAssay (Tox21).
Results filed as inconclusive are left out. Unmarked numbers belong to inactive results. Active and inactive are the calls of the source. Calls come from the whole dose curve; as a rule, active = well fitted activation curve with a large enough effect in the signal ratio in the repeat runs (not every such curve was filed as active); inconclusive = weak or mixed curves; inactive = flat fitted curve, though single readings scatter; the % refers to the signal ratio.
% is set by controls: 0 for no effect and ±100 for the full control effect.

Assay: qHTS assay to identify small molecule agonists of the TGF-beta/Smad signaling pathway (AID 1346859)
Conditions: SBE-bla HEK293T, TGF-beta/Smad beta-lactamase reporter, 5 h; series mostly up to 76.8 µM
Description: U.S. Tox21 Program National Center for Advancing Translational Sciences [NCATS] NIH Chemical Genomics Center [NCGC] U.S. Environmental Protection Agency [EPA] National Institutes of Environmental Health Sciences [NIEHS] National Toxicology Program [NTP] U.S. Food and Drug Administration [FDA] Tox21 Assay Overview: Transforming growth factor beta (TGF-beta) superfamily consists of a large number of structurally related dimeric proteins that act as hormones or local mediators in regulating a wide range of biological functions. This superfamily includes TGF-betas themselves, the bone morphogenetic proteins (BMPs) and the activins. These ligands induce oligomerization of serine/threonine receptor kinases and phosphorylate the cytoplasmic signaling molecules of Smad protein family. CellSensor SBE-bla HEK 293T cell line (Life Technologies, Carlsbad, CA), responsive to TGF-beta was used to screen Tox21 10K compound library for identification of agonists/antagonists of the Smad signaling pathway. This cell line contains a beta-lactamase reporter gene under control of the Smad binding element (SBE) stably integrated into HEK 293T cells.
Tox21 Assay Protocol Summary: SBE-bla HEK 293T cells were dispensed at 4,000/well in 6 uL of assay medium into black wall/clear-bottom 1536-well plates using a Multidrop Combi (ThermoFisher Scientific, Waltham, MA) dispenser. After the assay plates were incubated at 37 C and 5% CO2 for an overnight, 23 nL of compounds dissolved in DMSO, positive controls or DMSO only was transferred to the assay plate by a Pintool station (Kalypsys, San Diego, CA). The assay plates were incubated at 37 C and 5% CO2 for 5 hr. One uL of LiveBLAzer B/G FRET substrate (Life Technologies) was added using a Flying Reagent Dispenser (Aurora Discovery, San Diego, CA) and the plates were incubated at room temperature for 2 hr. Fluorescence intensity (405 nm excitation, 460 nm and 530 nm emissions) was measured using an Envision plate reader (PerkinElmer, Shelton, CT).
For `CC/C=C\CC1=C(C)CCC1=O`, the outcome was “inactive”. In the case of `CCOC(=O)CC(=O)c1ccccc1`, the outcome is reported as “inactive”. With `C=C(C)C(=O)OCCOP(=O)(O)OCCOC(=O)C(=C)C` the outcome was “inactive”. With `C=COCCOCCOCCOC=C` the outcome was “inactive”. For `C=CCCCCCCCCCCCC`, the outcome was “inactive”. For `O=C(OCc1ccccc1)C(=O)OCc1ccccc1`, the outcome was “inactive”. For `C=C(C)C(=O)OCc1ccccc1`, the outcome was “inactive”. For `COc1nccnc1NS(=O)(=O)c1ccc(N)cc1`, the outcome was “inactive”. With `CCCCNC1CC(C)(C)NC(C)(C)C1` the outcome was “inactive”. In the case of `O=C1O[C@@H]2[C@@H](O)[C@H](O)O[C@@H]2[C@H]1O`, the outcome is reported as “inactive”. For `ClCCCl`, the outcome was “inactive”. For `Cc1ccccc1C(=O)Nc1ccc(C(=O)N2CCCC(N(C)C)c3ccccc32)cc1` (stereo not given), the outcome was “inactive”. In the case of `COCCc1ccc(OCC2CO2)cc1` (stereo not given), the outcome is reported as “inactive”. In the case of `NCCN1CCOCC1`, the outcome is reported as “inactive”. With `COC(=O)[C@@H]1[C@H]2C[C@H]3c4[nH]c5ccccc5c4CCN3C[C@@H]2CC[C@@H]1O` the outcome was “inactive”. For `CC(=O)c1sc(C)nc1C`, the outcome was “inactive”. For `Nc1ncnc(Nc2ccccc2)n1`, the outcome was “inactive”. In the case of `OCCN(CCO)c1cccc(Cl)c1`, the outcome is reported as “inactive”. In the case of `O=P(O)(O)OP(=O)(O)O`, the outcome is reported as “inactive”. With `CC1(CO)CN(c2ccccc2)NC1=O` (stereo not given) the outcome was “inactive”. For `CCN1CCc2nc(N)oc2CC1`, the outcome was “inactive”. For `Cc1cccc2nccnc12`, the outcome was “inactive”. With `COC(=O)CCCCCCCC(=O)OC` the outcome was “inactive”. In the case of `Cc1ccccc1OCC(O)CO` (stereo not given), the outcome is reported as “inactive”. For `C=C(C)C(=O)OCC(C)(C)COC(=O)C(=C)C`, the outcome was “inactive”. For `O=C(Nc1ccc(Cl)c(Cl)c1)C1CC1`, the outcome was “inactive”. In the case of `FC(F)(F)c1ccccc1-n1ccnc1`, the outcome is reported as “inactive”. With `CC(=O)Nc1ccc(S(=O)(=O)Cl)cc1` the outcome was “inactive”. With `O=C(OCC1(COC(=O)c2cccnc2)CCCC(COC(=O)c2cccnc2)(COC(=O)c2cccnc2)C1O)c1cccnc1` the outcome was “inactive”. With `O=C(O)c1cc(Cl)cc([N+](=O)[O-])c1Cl` the outcome was “inactive”. In the case of `Nc1ccc([N+](=O)[O-])c(N)c1`, the outcome is reported as “inactive”. With `CC(CN)CC(C)(C)CCN` (stereo not given) the outcome was “inactive”. With `C[C@H](CCC(=O)O)[C@H]1CC[C@H]2[C@@H]3C(=O)C[C@@H]4CC(=O)CC[C@]4(C)[C@H]3CC(=O)[C@]12C` the outcome was “inactive”. For `CC(C)(C)c1cc(CCC(=O)NN)cc(C(C)(C)C)c1O`, the outcome was “inactive”. For `Cc1cc(Cl)c(C)cc1Cl`, the outcome was “inactive”. For `O=S(=O)(O)c1cc(O)c2ccc(Nc3ccccc3)cc2c1`, the outcome was “inactive”. For `CC(=O)NCc1c(I)c(NC(C)=O)c(I)c(C(=O)O)c1I`, the outcome was “inactive”. For `COc1cc(N)ccc1C`, the outcome was “inactive”. In the case of `CC(COC(C)(C)C)OCCCO` (stereo not given), the outcome is reported as “inactive”. `COC(=O)C1CC(=O)C(C(=O)OC)CC1=O` (stereo not given) gave an activation of 5.28% [at 6.97 µM].
